Experimental findings from PubChem BioAssay AID2284364 (EPA ToxCast) are described below.

The source made the active and inactive calls. The calls were made as follows: active = hit-call score of the fitted dose curve at least 0.9, where 1 is the maximum; inactive = score below 0.9.

The assay deals with Peroxisome proliferator-activated receptor gamma (Homo sapiens) (UniProt P37231). The assay can be described thus: ERF_US_NR_hPPARG: Eurofins (ERF) Nuclear Receptor (NR) Cell Based Protein-Protein Interaction LeadHunter Assay for human Peroxisome Proliferator-activated Receptor-gamma (PPARg) Agonism. The procedure: ERF_US_NR_hPPARG is a cell-based, single-readout assay that uses extracted gene-proteins in a cell-line assay. Measurements were taken 5 hours after chemical dosing in a 384-well plate. See PPARgamma Human NHR Cell Based Agonist Protein-Protein Interaction Assay, DiscoverX.ERF_US_NR_hPPARG is an assay component calculated from the ERF_US_NR_hPPARG assay. It is designed to measure […] using a type of binding reporter as detected by scintillation counting with radiometry technology.Data from the assay component ERF_US_NR_hPPARG was analyzed at the assay endpoint, ERF_US_NR_hPPARG, in the positive analysis fitting direction relative to DMSO as the negative control and baseline of activity. Using a type of binding reporter, gain-of-signal activity can be used to understand changes in binding as they relate to gene PPARG. To generalize the intended target to other relatable targets, this assay endpoint is annotated to the nuclear receptor intended target family, where the subfamily is non-steroidal.
Sequence of Peroxisome proliferator-activated receptor gamma (Homo sapiens) (P37231 whole entry, looked up): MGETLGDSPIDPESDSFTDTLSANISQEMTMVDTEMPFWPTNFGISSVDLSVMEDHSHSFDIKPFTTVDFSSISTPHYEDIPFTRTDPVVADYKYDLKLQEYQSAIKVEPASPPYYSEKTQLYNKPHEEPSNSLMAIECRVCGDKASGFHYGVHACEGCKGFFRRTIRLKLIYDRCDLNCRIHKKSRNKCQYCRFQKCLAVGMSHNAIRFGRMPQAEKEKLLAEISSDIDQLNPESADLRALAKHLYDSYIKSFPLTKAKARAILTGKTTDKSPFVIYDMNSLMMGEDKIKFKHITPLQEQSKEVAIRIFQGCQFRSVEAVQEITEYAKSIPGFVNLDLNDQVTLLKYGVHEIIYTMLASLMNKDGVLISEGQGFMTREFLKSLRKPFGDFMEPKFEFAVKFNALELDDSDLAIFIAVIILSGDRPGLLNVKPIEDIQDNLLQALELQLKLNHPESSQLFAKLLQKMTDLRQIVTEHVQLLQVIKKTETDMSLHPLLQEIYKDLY
Cells were seeded in a total volume of 20 uL into white walled, 384-well microplates and incubated at 37C overnight prior to testing.Briefly, intermediate dilution of sample stocks was performed to generate 5X sample in assay buffer. 5 uL of 5X sample was added to cells and incubated at 37C for 300 minutes. […] The results are expressed as a percent efficacy of the control ligand.

For the compound `O=S(=O)(O)C(F)(F)C(F)(F)C(F)(F)C(F)(F)C(F)(F)C(F)(F)C(F)(F)C(F)(F)F`, the call was inactive.
